MITF inhib – blocks MITF activity; 37,000 tested, 0.28% active; TRPM1 promoter luciferase, luminescence, 24 h; inhibition, % (concentration not given with the values); AID 2240; in the data active means inhibition above about 85%; inconclusive means no clear call, values can overlap the other calls; inactive means below about 68%;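 further: human melanocyte line stably carrying TRPM1 promoter luciferase reporter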
PD-1 reversal – reversal of PD-1 mediated T-cell inhibition | activation, % (test concentration not listed) | 29,000 tested, under 10 active | primary human CD4 T cells, PD-L1 beads, CellTiter-Glo 96 h | AID 2316; call rule not given here;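 further: 0% = median vehicle wells and 100% = positive control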
Shh pathway inh – Sonic Hedgehog pathway inhibition; Shh-LIGHT2 Gli-luciferase reporter, 30 h; inhibition, % (concentration not given with the values); 22,000 tested, 2.1% active; AID 2313;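 active means mean inhibition across valid replicates above about 65%, limit read from the data; inconclusive means mean under the limit, yet half or more replicates past it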;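 further: pathway switched on by Shh-conditioned medium diluted 1 in 25 in low serum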
NOMO-1 viab – STK33 inhibitor candidate reducing NOMO-1 cell viability | NOMO-1 AML viability, CellTiter-Glo luminescence, 72 h | inhibition, % (test concentration not listed) | 37,000 tested, 7.5% active; in the data active means inhibition above about 80%; inconclusive means no clear call, values can overlap the other calls
The depositor's hits bear a star; ? = inconclusive; nt = not tested or not shown. In the library only some 8.1% were active in any assay of this set; here they are far more common.

SMILES | MITF inhib | PD-1 reversal | Shh pathway inh | NOMO-1 viab
C[C@@H]1CN([C@H](C)CO)C(=O)c2cc(N(C)C)ccc2O[C@H]1CN(C)Cc1ccc(Cl)c(Cl)c1 | 9 | -3 | -47 | 97*
c1ccc(-c2nsc(N3CCOCC3)n2)cc1 | 20 | 1 | -186 | -1
CC(=O)c1cccc(N(CC(=O)Nc2ccc(C(F)(F)F)cc2)S(C)(=O)=O)c1 | 0 | -2 | nt | 27
COC(=O)c1cc(NC(=S)NCc2cccnc2)cc(C(=O)OC)c1 | -17 | -1 | nt | 106*
COc1cc(C)c2c(c1)CCC1C2CCC2(C)C(O)CCC12 (stereo not given) | -72 | -1 | ? | 91*
Cc1ccc(S(=O)(=O)Nc2ccc3c(c2)C(=O)N([C@H](C)CO)C[C@H](C)[C@H](CN(C)S(=O)(=O)c2ccccc2)OCCCC[C@@H](C)O3)cc1 | 26 | -7 | 30 | 91*
O=C(CN1CC(=O)Oc2ccccc21)OCC(=O)c1ccccc1 | 31 | -1 | 28 | 103*
COc1cc(O)c2c(=O)cc(-c3cc(OC)c(OC)c(O)c3OC)oc2c1 | -58 | 0 | -3 | -3
CN(C)c1ccc(/C=C2/C(=O)Nc3ccccc32)cc1 | -40 | 0 | -21 | 40
COc1ccc(-c2[nH]nc(SC)c2C#N)cc1 | 7 | 0 | nt | 34
CCn1c2c(c3cc(OCc4ccccc4)ccc31)CCCC2=O | -25 | 1 | 77* | 38
COc1cc2c(c(N)c1OC)C(=O)/C(=C/c1cc(C)c(O)c(C)c1)C2 | -1 | -11 | 84* | 97*
O=C(COc1cccc(NC(=O)c2ccccc2Cl)c1)c1ccc(F)cc1 | 9 | -1 | nt | 18
CS(=O)(=O)N(CC(=O)Nc1cc(Cl)cc(Cl)c1)c1cccc(Cl)c1 | -19 | 2 | nt | 2
Cc1ccc(S(=O)(=O)N(C)C[C@@H]2Oc3ccc(NC(=O)Nc4ccc5c(c4)OCO5)cc3CC(=O)N([C@@H](C)CO)C[C@@H]2C)cc1 | 26 | nt | -58 | 108*
COC1C(OC)N(S(=O)(=O)c2ccc(C)cc2)CCN1S(=O)(=O)c1ccc(C)cc1 (stereo not given) | -2 | -3 | 15 | 7
O=C(CN1C(=O)c2ccccc2C1=O)Oc1ccc(C(=O)Nc2ccccc2)cc1 | -60 | nt | nt | 7
O=S(=O)(c1cccc2c(Cl)cccc12)N1CCCNCC1 | -10 | -3 | 37 | 90*
Cn1c(N2C(=O)c3cccc4cccc(c34)C2=O)nc2ccccc21 | -25 | 0 | 86* | 16
COc1ccccc1NC(=O)COc1ccc2oc3c(c2c1)CCCC3 | -11 | 0 | 13 | 36
COc1ccc(CN(C)C[C@H]2Oc3ccc(NC(=O)Nc4ccc(F)cc4)cc3C(=O)N([C@@H](C)CO)C[C@H]2C)cc1 | -11 | 0 | 7 | 16
C=CCN(C(C)=O)c1nc(C)c(Br)c(OC)n1 | 8 | 1 | 7 | 13
C[C@H]1CN([C@@H](C)CO)C(=O)c2cccc(NC(=O)Nc3ccc(F)cc3)c2O[C@H]1CN(C)Cc1ccc(C(F)(F)F)cc1 | 14 | -4 | -37 | 61
COC(=O)c1ccccc1NC(=O)CN(c1ccc(C)c(Cl)c1)S(C)(=O)=O | 8 | 0 | nt | 29
O=C1C(=O)N(Cc2ccco2)C(c2ccccc2)C1C(=O)c1cccs1 (stereo not given) | -9 | 4 | nt | -5
SMILES | MITF inhib | PD-1 reversal | Shh pathway inh | NOMO-1 viab
Cn1c(SCC(=O)c2ccc(F)cc2)nnc1-c1cccc([N+](=O)[O-])c1 | -7 | nt | nt | 1
CC(C)NC(=O)Nc1ccc2c(c1)C(=O)N([C@H](C)CO)C[C@@H](C)[C@H](CN(C)Cc1ccc(-c3ccccc3)cc1)O2 | -6 | -2 | 14 | 84*
C[C@@H]1CN([C@@H](C)CO)C(=O)Cc2cc(NC(=O)Nc3ccc(C(F)(F)F)cc3)ccc2O[C@@H]1CN(C)Cc1ccc(C(F)(F)F)cc1 | 2 | nt | nt | 124*
C[C@@H]1CN([C@H](C)CO)C(=O)Cc2cc(NS(=O)(=O)c3ccc(F)cc3)ccc2O[C@@H]1CN(C)Cc1ccccc1 | 9 | 0 | 11 | 13
CCc1ccc(OCC(=O)NC(=S)Nc2cccc3nsnc23)cc1 | 21 | nt | nt | 36
COc1ccccc1NC(=O)c1ccc(CSc2nc3ccccc3o2)cc1 | 8 | nt | nt | 5
CCC(=O)NC(c1ccco1)c1cc(Cl)c2cccnc2c1O (stereo not given) | 46 | 0 | 104* | 126*
CC(=O)Nc1[nH]c2c(c1C#N)CCCCC2 | -9 | 0 | 14 | -5
C[C@@H]1CN([C@@H](C)CO)C(=O)c2cccc(NC(=O)Nc3ccc(F)cc3)c2O[C@H]1CN(C)Cc1ccc(C(F)(F)F)cc1 | 46 | -7 | -12 | 103*
C[C@H]1CN([C@@H](C)CO)C(=O)Cc2cc(NC(=O)Nc3ccc(F)cc3)ccc2O[C@H]1CN(C)Cc1ccc(-c2ccccc2)cc1 | -10 | 0 | 1 | 110*
C[C@@H]1CN([C@@H](C)CO)C(=O)c2cc(NS(=O)(=O)c3ccccc3)ccc2O[C@@H]1CN(C)Cc1ccc(Cl)c(Cl)c1 | 64 | -2 | 25 | 103*
COc1ccc(CN(C)C[C@H]2Oc3ccc(NC(=O)Nc4ccc(C(F)(F)F)cc4)cc3C(=O)N([C@H](C)CO)C[C@H]2C)cc1 | -12 | nt | 19 | 129*
COC(=O)COc1cccc(NC(=O)c2ccccc2F)c1 | -6 | -1 | nt | 122*
Cc1nc(-c2ccncc2)nc(NCCNc2cc(C(F)(F)F)ccn2)c1Cl | 0 | 0 | -32 | 9
COc1ccc(S(=O)(=O)Nc2ccc3c(c2)C(=O)N([C@@H](C)CO)C[C@H](C)[C@H](CN(C)Cc2ccc(Cl)c(Cl)c2)O3)cc1 | 8 | 0 | 20 | 93*
COc1ccc(S(=O)(=O)Nc2ccc3c(c2)C(=O)N([C@@H](C)CO)C[C@@H](C)[C@H](CN(C)Cc2ccc(-c4ccccc4)cc2)O3)cc1 | 35 | 2 | 15 | 122*
CCOc1ccc(C2C3=C(CCCC3=O)NC3=C2C(=O)CCC3)cc1 | 7 | 0 | -4 | 5

Screening results from PubChem.
